Test results: PubChem BioAssay (NCATS)
“And” between values parts separate entries of the source, which are not always exact repeats. Equal entries are not always repeated. Inconclusive results are not listed. Some compounds were tested as several samples or in several runs, with calls that do not always agree. The source made the active and inactive calls. The call rests on the fitted dose curve; in most records, active means well fitted curve in the direction sought with a large enough effect; inconclusive means small, poorly fitted or top-dose-only effect, or another doubt; inactive means no such curve, though single readings can be large; an effect the other way counts as inactive or inconclusive.

Assays:
TAB165 = test: qHTS profiling for inhibitors of Plasmodium falciparum proliferation (AID 504749);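 further: 0% = DMSO vehicle and full inhibition = artemisinin control; nearly all actives have a fitted effect of over 60% in size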; settings: P. falciparum in erythrocytes, SYBR Green DNA, 72 h; series mostly up to 28.7 µM
Method in brief: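 P. falciparum-infected erythrocytes (0.3% parasitemia, 2.5% hematocrit) incubated with compound 72 h at 37 C, 5% CO2. Parasite DNA detected by SYBR Green after lysis, overnight at room temperature; normalised to 0.29 uM artemisinin and DMSO.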

CRL-7250 = normal cell line; test: Cytotoxic Profiling of Annotated Libraries Using Quantitative High-Throughput Screening (AID 1296008); settings: Five cell lines viability, CellTiter-Glo ATP luminescence, 48-72 h; max response: stronger effect = lower value; further: nearly all actives have a fitted effect of over 60% in size; further: potency means the concentration at half of the fitted maximal effect; on max response: on the % scale 0 is the no-effect control and ±100 the full control effect
Method in brief: (§1)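 Cells exposed to compounds for 48 or 72 hr at 37 degrees Celsius. Viability read as ATP-coupled luminescence with CellTiter-Glo after 10 min at room temperature.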

HEK293 = test: as above; settings: Five cell lines viability, CellTiter-Glo ATP luminescence, 48-72 h; max response: stronger effect = lower value
Method in brief: as §1

KB-3-1 = test: as above; settings: Five cell lines viability, CellTiter-Glo ATP luminescence, 48-72 h; max response: stronger effect = lower value
Method in brief: as §1

NIH3T3 [1] = test: as above; settings: Five cell lines viability, CellTiter-Glo ATP luminescence, 48-72 h; max response: stronger effect = lower value
Method in brief: as §1

HACAT [2] = test: qHTS assay to identify novel small-molecules to repurpose for Merkel cell carcinoma treatment (AID 1296009); settings: MCC and control cell lines, CellTiter-Glo viability, 72 h; at 44.8 µM (top of the series) unless noted; further: nearly all actives have a fitted effect of over 60% in size; further: potency means the concentration at half of the fitted maximal effect
Method in brief: (§2)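 Cells were treated for 72 hr at 37 degree celsius with compounds in 8- or 11-point dose response. Viability was read by CellTiter-Glo luminescence, normalized to no-cell (cytotoxicity) and DMSO controls.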

MCC-13 = test: as above; settings: MCC and control cell lines, CellTiter-Glo viability, 72 h; series mostly up to 46 µM
Method in brief: as §2

MCC-26 = test: as above; settings: MCC and control cell lines, CellTiter-Glo viability, 72 h; series mostly up to 46 µM
Method in brief: as §2

MKL-1 = test: as above; settings: MCC and control cell lines, CellTiter-Glo viability, 72 h; series mostly up to 46 µM
Method in brief: as §2

MKL-2 = test: as above; settings: MCC and control cell lines, CellTiter-Glo viability, 72 h; series mostly up to 46 µM
Method in brief: as §2

NIH3T3 [3] = test: as above; settings: MCC and control cell lines, CellTiter-Glo viability, 72 h; at 44.8 µM (top of the series) unless noted
Method in brief: as §2

UISO = test: as above; settings: MCC and control cell lines, CellTiter-Glo viability, 72 h; series mostly up to 46 µM
Method in brief: as §2

WaGa = test: as above; settings: MCC and control cell lines, CellTiter-Glo viability, 72 h; series mostly up to 46 µM
Method in brief: as §2

C33A = test: Primary qHTS to identify gynecologic anti-cancer compounds using libraries of approved drugs and bioactive compounds (AID 1345084); settings: Gynecologic cancer cell panel viability, ATPlite luminescence, 48 h; series mostly up to 57.5 µM; further: on the % scale 0 is the no-effect control and ±100 the full control effect; nearly all actives have a fitted effect of over 55% in size
Method in brief: (§3)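 Five-concentration response, 48 h; readout is ATP-driven luciferase luminescence.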

CAOV3 = test: as above; settings: Gynecologic cancer cell panel viability, ATPlite luminescence, 48 h; series mostly up to 57.5 µM
Method in brief: as §3

CASKI = test: as above; settings: Gynecologic cancer cell panel viability, ATPlite luminescence, 48 h; series mostly up to 57.5 µM
Method in brief: as §3

Es-2 = test: as above; settings: Gynecologic cancer cell panel viability, ATPlite luminescence, 48 h; series mostly up to 57.5 µM
Method in brief: as §3

HaCat [4] = test: Cytotoxic Profiling of Annotated Libraries Using Quantitative High-Throughput Screening (AID 1296008); settings: Five cell lines viability, CellTiter-Glo ATP luminescence, 48-72 h; max response: stronger effect = lower value; further: nearly all actives have a fitted effect of over 60% in size; further: potency means the concentration at half of the fitted maximal effect; on max response: on the % scale 0 is the no-effect control and ±100 the full control effect
Method in brief: as §1

CNC[C@H](O)c1cccc(O)c1
inactive: Potency (TAB165) | max response (CRL-7250) -1.79% and -10.1% | max response (HEK293) 1.65% and -9.71% | max response (KB-3-1) 3.69% | outcome (KB-3-1) | max response (NIH3T3 [1]) 3.51% | outcome (NIH3T3 [1]) | outcome (HACAT [2]) | Potency (MCC-13) | Potency (MCC-26) | Potency (MKL-1) | Potency (MKL-2) | outcome (NIH3T3 [3]) | Potency (UISO) | Potency (WaGa) | Potency (C33A) | Potency (CAOV3) | Potency (CASKI) | Potency (Es-2)

Cc1c(CCOc2ccc(C(=O)O)cc2)c2cc(Cl)ccc2n1C(c1ccccc1)c1ccccc1
inactive: max response (CRL-7250) -5.22% | max response (HaCat [4]) 0.869% | max response (KB-3-1) -12.2% | max response (NIH3T3 [1]) -32.3% | Potency (MCC-13) | Potency (MKL-1) | Potency (MKL-2) | Potency (UISO) | Potency (WaGa)

N#CC[C@H](C1CCCC1)n1cc(-c2ncnc3[nH]ccc23)cn1
inactive: max response (CRL-7250) -20.9% and 3.07% | max response (HaCat [4]) 0.777% | outcome (HaCat [4]) | outcome (HACAT [2]) | Potency (MCC-13) | Potency (MCC-26) | Potency (MKL-1) | Potency (MKL-2) | Potency (WaGa) | Potency (C33A) | Potency (CAOV3) | Potency (CASKI)

COc1ccc2c3n(c(=NC(=O)c4cccnc4)nc2c1OC)CCN3
active: Potency (HaCat [4]) 10.5 µM
inactive: max response (CRL-7250) -15.5% | max response (KB-3-1) -17.8% | Potency (MCC-13) | Potency (MCC-26) | Potency (MKL-1) | Potency (MKL-2)

O=C(C1CC1)N1CC[C@@H](Cn2c(-c3ccc(-c4ccc5occc5c4)cc3)nc3cnccc32)C1
inactive: outcome (CRL-7250) | max response (HaCat [4]) -11.7% | max response (KB-3-1) 3.71% | max response (NIH3T3 [1]) 1.4% | Potency (MCC-13) | Potency (MKL-1) | Potency (MKL-2) | Potency (UISO) | Potency (WaGa)

Nc1ncnc2nc(-c3ccc(N4CCOCC4)nc3)cc(-c3cccc(Br)c3)c12
inactive: max response (CRL-7250) 0.286% | max response (HaCat [4]) 3.01% | outcome (KB-3-1) | max response (NIH3T3 [1]) 1.04% | Potency (MCC-13) | Potency (MCC-26) | Potency (MKL-1) | Potency (MKL-2) | Potency (UISO) | Potency (WaGa)

Cc1ccccc1C(C(=O)NC1CCCC1)N(C(=O)Cn1cnc2ccccc21)c1cccc(F)c1 (stereo not given)
inactive: max response (CRL-7250) 1.73% | max response (KB-3-1) 7.7% | outcome (NIH3T3 [1]) | outcome (HACAT [2]) | Potency (MCC-13) | Potency (MCC-26) | Potency (MKL-1) | Potency (MKL-2) | outcome (NIH3T3 [3]) | Potency (UISO) | Potency (WaGa)

CN(C)c1ccc(Nc2nc(N)n(C(=O)c3c(F)cccc3F)n2)cc1
inactive: max response (CRL-7250) 4.97% | Potency (MCC-26) | Potency (MKL-2) | Potency (UISO) | Potency (C33A) | Potency (CAOV3) | Potency (CASKI) | Potency (Es-2)
active: Potency (NIH3T3 [1]) 10.5 µM

CCCCCCCc1ccc(CCc2cccc(O)c2C(=O)O)cc1
inactive: max response (CRL-7250) -0.808% | outcome (HaCat [4]) | outcome (HACAT [2]) | Potency (MCC-13) | Potency (MKL-1) | Potency (MKL-2) | Potency (UISO) | Potency (WaGa)

CCOC(=O)N[C@@H]1CC[C@@H]2[C@@H](C1)C[C@H]1C(=O)O[C@H](C)[C@H]1[C@@H]2C=Cc1ccc(-c2cccc(F)c2)cn1
active: Potency (MKL-2) 20.9 µM
inactive: max response (CRL-7250) -6.96% | max response (NIH3T3 [1]) -8.03% | Potency (MCC-13) | Potency (MKL-1) | Potency (UISO) | Potency (WaGa)

COc1cc2nccc(Oc3ccc(NC(=O)NC4CC4)c(Cl)c3)c2cc1C(N)=O
active: Potency (CRL-7250) 0.92 µM | Potency (NIH3T3 [1]) 14.8 µM and 4.11 µM | Potency (MKL-1) 2.64 µM | Potency (MKL-2) 9.35 µM | Potency (UISO) 18.7 µM | Potency (WaGa) 1.48 µM
inactive: max response (HaCat [4]) -5.23% and -15.3% | outcome (KB-3-1) | Potency (C33A) | Potency (CAOV3) | Potency (CASKI) | Potency (Es-2)

Cc1cc([C@@H](C)Nc2ccccc2C(=O)O)c2nc(N3CCOCC3)cc(=O)n2c1
active: Potency (CRL-7250) 3.82 µM | Potency (HEK293) 19.1 µM | Potency (NIH3T3 [1]) 12.1 µM | Potency (UISO) 34 µM
inactive: Potency (MCC-13) | Potency (MKL-1)

Cn1c(=O)c(F)c(Nc2ccc(I)cc2F)c2c(=O)n(C[C@@H](O)CO)cnc21
active: Potency (CRL-7250) 0.935 µM
inactive: max response (KB-3-1) -4.57% | Potency (MCC-26) | Potency (MKL-1) | Potency (UISO) | Potency (WaGa)

Cn1cnc2c(F)c(Nc3ccc(Br)cc3Cl)c(C(=O)NOCCO)cc21
active: Potency (HEK293) 1.32 µM | Potency (HaCat [4]) 1.48 µM | Potency (KB-3-1) 9.35 µM | Potency (NIH3T3 [1]) 4.18 µM
inactive: max response (HEK293) -14.9% | max response (KB-3-1) -17.4% and -1.76% | Potency (MKL-1) | Potency (MKL-2) | Potency (UISO) | Potency (WaGa) | Potency (C33A) | Potency (CAOV3) | Potency (CASKI)

CCn1c(-c2nonc2N)nc2c(C#CC(C)(C)O)ncc(OC[C@H]3CCCNC3)c21
inactive: outcome (HaCat [4]) | outcome (NIH3T3 [1]) | outcome (HACAT [2]) | Potency (MCC-13) | Potency (MCC-26) | Potency (MKL-1) | Potency (MKL-2) | outcome (NIH3T3 [3]) | Potency (UISO) | Potency (WaGa)
active: Potency (HEK293) 0.0469 µM | Potency (KB-3-1) 9.35 µM
